PubChem BioAssay AID1076 (NMMLSC, 2008)
The source made the active and inactive calls.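 Rule for the calls: active = cell event count below 40, meaning activity score above 60 where score is 100 minus count; inactive = the rest.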

Test: cytotoxicity in LNCaP prostate cells – cell-based, cell event count, single point, cytotoxicity control for prostate differentiation activator project, confirmation (AID 1076);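 note: counts scatter-gated live cells after medium removal discards detached dead cells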
Conditions: LNCaP cell loss, flow cytometry event count, 4 d; at 100 µM; stronger effect = lower value

| SMILES | cell event count |
| --- | --- |
| CCn1c(=O)cc(SCC(=O)N2CCN(C3CCCCC3)CC2)c2ccccc21 | 6 (inactive) |
| CCN(CC)CC(=O)Nc1ccc(-c2nc3cc(NC(=O)CN(CC)CC)ccc3o2)cc1 | 1 (inactive) |
| CCOc1ccc(-c2cc(C(=O)NCCCN3CCN(CC)CC3)c3ccccc3n2)cc1 | 39 (inactive) |
| COCCn1c(=O)[nH]c2cc(C(=O)NCCCN3CCN(c4ccc(F)cc4)CC3)ccc2c1=O | 140 (inactive) |
| Cc1onc(-c2ccccc2Cl)c1C(=O)N(C)C1CCCCC1 | 25 (inactive) |
| Cc1ccc(C)c2[nH]c(=O)c(CN(CCN3CCCC3)C(=O)Nc3cccc(Cl)c3)cc12 | 5 (inactive) |
| Cc1cc(C)c2c(=O)n(CC(=O)NCCCN3CCN(c4ccccc4F)CC3)sc2n1 | 15 (inactive) |
| O=C(c1ccc(COCC(F)(F)F)o1)N1CCCCCC1 | 118 (inactive) |
| CCc1nnc(NC(=O)CSc2nc3ccccc3s2)s1 | 209 (inactive) |
| Cc1cc(N2CCC(N(C)C3CCCC3)CC2)nc2cc(O)ccc12 | 26 (inactive) |
| Cc1nn(Cc2ccc(F)cc2)c(C)c1NC(=O)c1cc(-c2ccc3c(c2)OCO3)on1 | 105 (inactive) |
| O=C1c2ccccc2C(Nc2ccc3c(c2)OCO3)N1Cc1ccc2c(c1)OCO2 (stereo unspecified) | 178 (inactive) |
| Nc1cccc2cnccc12 | 241 (inactive) |
| COc1ccc(Cl)c(N2CCN(CCCNC(=O)Nc3ccc(C)cc3)CC2)c1 | 19 (inactive) |
| COc1ccc(-c2cc3c(=O)n(CC(=O)NC4CCN(Cc5ccccc5)CC4)ncn3n2)cc1 | 180 (inactive) |
| Cc1cccc(-c2nc(CN3CCCC(C(=O)NC4CCC(C)CC4)C3)c(C)o2)c1 (stereo unspecified) | 5 (inactive) |
